Data as given in PubChem BioAssay (NCI).
Compounds without any hit were thinned out: in the full panel of roughly 83,000, 20% have a hit.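 Percent growth is the endpoint: 0 to 100 indicates growth inhibition (40 means 60% inhibition), 0 means no net growth, and negative values indicate cell death.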 Values without a mark were called inactive. The source made the active and inactive calls. The calls were made as follows: active = growth percent below 10; inactive = the rest.

Each compound was assayed on MDA-MB-468 breast (assay: NCI-60 one-dose screen, 48 h (100 = growth as untreated, 0 = no growth, -100 = all killed)). Settings: 10 µM unless noted.

Row | SMILES | growth
1 | C=CCOc1ccc2c(c1)CC[C@@H]1[C@@H]2CC[C@]2(C)C(=O)/C(=N/O)C[C@@H]12 | 60.8%
2 | CC(C)C(=O)Nc1ncc(C(=O)NCCN(Cc2ccccc2)C(=O)c2ccc(S(=O)(=O)Nc3ccccc3)cc2)s1 | 80.3%
3 | C#Cc1cc(C(=O)Nc2ccc(CNCCN3CCOCC3)c(C(F)(F)F)c2)ccc1C | 82.8%
4 | COc1cc(C(=O)c2cc(C)c3[nH]c4ccc(O)cc4c3c2C)cc(OC)c1OC | -22.7% (active)
5 | Cc1cc2nc(CC(=O)c3cccc([N+](=O)[O-])c3)c(=O)[nH]c2cc1C | 85.1%
6 | C=C(CC(=O)OC)C(C)=O | 102%
7 | CC(=O)Oc1ccc(C(c2ccc(OC(C)=O)cc2)c2ccccn2)cc1 | 17.3%
8 | O=c1c2ccccc2nc(COc2ccccc2)n1/N=C/C=C/c1ccccc1 | 89.1%
9 | c1ccc(-c2ccc(-c3nc4ccccc4[nH]3)cc2)cc1 | 87%
10 | O=C1Nc2c(ccc(Cl)c2Cl)/C1=C\c1ccc(C(F)(F)F)cc1 | 92.8%
11 | CC(=O)/C=C/c1cc2cc(Cl)ccc2[nH]c1=O | 82.9%
12 | CCOc1ccc(NC2=C(Cl)C(=O)c3ccccc3C2=O)cc1 | 64.9%
13 | COc1ccc(/C=C/c2nc(Nc3ccc(S(=O)(=O)Nc4nc(C)cc(C)n4)cc3)c3ccccc3n2)cc1 | 24%
14 | Cc1ccccc1/C=C/c1nn2c(-c3ccoc3C)nnc2s1 | 91.7%
15 | CN1CCCN(C(c2ccccc2)c2ccc(Cl)cc2)CC1 (stereo not given) | 83.1%
16 | O=C(O)c1cc([N+](=O)[O-])ccc1Br | 96.5%
17 | S=c1nc(CS)[nH]c2ccccc12 | 103%
18 | CC(=O)c1cc2c(N)c(C(=O)Nc3ccccc3)sc2nc1C | 24.3%
19 | O=C(Nc1ccc(-n2cc(-c3ccncc3)c(-c3ccc(Cl)c(O)c3)n2)cc1)N1CCOCC1 | 112%
20 | CCOC(=O)C(=Cc1ccc(Br)cc1)C(=O)OCC | -73.3% (active)

Row | SMILES | growth
21 | O=C(N/N=C/c1ccc(Cl)cc1)c1[nH]c2ccc(Cl)cc2c1-c1ccccc1 | 33.7%
22 | N#C/C(=C\C=C\c1ccc(-c2cc(Cl)ccc2Cl)o1)c1nc2ccccc2s1 | 109%
23 | COc1ccc(-c2nc(/C=C3/C(=O)Nc4ccc(F)cc43)c3ccccn23)cc1 | 105%
24 | COC(=O)c1ccc2cc(OC)c(OC)cc2c1 | 98.6%
25 | COc1ccc(Cn2cc3c(c2-c2cc(OC)c(OC)c(OC)c2)CCc2c(CN4CCOCC4)noc2-3)cc1 | 45.5%
26 | O=C1CN(CCN2CC(=O)NC(=O)C2)CC(=O)N1 | 94.8%
27 | CCOC(=O)c1c2c(n3ccc(NC(=O)CCN(CC)CC)cc13)C(=O)c1ncccc1C2=O | 81.7%
28 | Cc1ccc2c(c1)Nc1ccc(C)cc1C2(C)C | 101%
29 | O=C(/C=C/CN1CCOCC1)Nc1cc2c(Nc3cccc(Cl)c3F)ncnc2cc1OCCOC(F)F | -15.3% (active)
30 | O=C1N[C@@H]2[C@@H](O)[C@@H](O)[C@H](O)C[C@H]2c2cc3c(c(O)c21)OCCO3 | -27.2% (active)
31 | O=C1c2ccccc2C(c2ccccc2)C1c1ccccc1 (stereo not given) | 71.4%
32 | CCN(CC)CCCC(C)Nc1cc(O)cc2cccnc12 (stereo not given) | 73.9%
33 | Brc1cccc(-c2cc(-c3ccc4c(c3)OC=CO4)[nH]n2)c1 | 33.4%
34 | CC(=O)N(N=O)c1ccc([N+](=O)[O-])cc1Cl | 29.7%
35 | Oc1[nH]c2ccccc2c1/C=c1/ccc2c(c1)N=C(c1cc(F)cc(F)c1)N=2 | 20.6%
36 | CCC(C)(C)c1ccc(OCCCCCCN2CCN(c3ccc(C)c(Cl)c3)CC2)cc1 | 47.1%
37 | COc1cccc(-c2cn3c(ccc4ccccc43)n2)c1 | 34.2%
38 | COc1ccc(-c2nn3c(-c4ccccc4F)nnc3s2)cc1 | 6.82% (active)
39 | CC(=O)c1ccc(NCC(=O)Nc2ccccn2)cc1 | 106%
40 | CC(C)CCC(=O)[C@@H](C)[C@H]1[C@@H](OC2OCC(O)C(O)C2NS(C)(=O)=O)C[C@H]2[C@@H]3CC=C4C[C@@H](O)CC[C@]4(C)[C@H]3CC[C@]12C (stereo not given in full) | 43.8%
